# Bioassay records: PubChem BioAssay, National Center for Advancing Translational Sciences (NCATS)
# IMPase cell inh: qHTS Assay for Identifying the Cell-Membrane Permeable IMPase Inhibitors. Inositol monophosphatase 1 (Rattus norvegicus), P97697. CHO-M1 cells, IP1 accumulation, HTRF TR-FRET ratio. inhibition (IP1 accumulation), % at 46.1 µM. 120,000 tested, under 10 active. AID 901, 2007; active means well fitted curve in the direction sought with a large enough effect in the signal ratio, not every such curve was filed as active; inconclusive means small, poorly fitted or top-dose-only effect, or a change in a side signal; inactive means no such curve, though single readings can be large or run the other way; the % refers to the signal ratio;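 further: cells stimulated with carbachol in lithium chloride buffer; higher means more IMPase inhibition seen as more IP1 and lower FRET ratio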
#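 Carbachol-driven Gq signalling in CHO-M1 cells (2000/well) generates IP1. Compounds that block IMPase raise IP1 and so reduce the FRET signal from Eu-anti-IP1 and d2-IP1 after a 10 min room-temperature lysis.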
# PNC inhibitor: High Content Assay for Compounds that inhibit the Assembly of the Perinucleolar Compartment | 3.1% of 140,000 active | activity change (PNC), negative = inhibition, % at 10 µM | PC3M PTB-GFP, PNC prevalence imaging, 16 h; hits give low values;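 active means readout at or below -70, meaning at least 70% loss of cells showing the perinucleolar compartment, a nuclear body marking cancer cells; inconclusive means readout between -30 and a set limit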
#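 Compounds are pinned in duplicate onto adhered PC3M cells stably expressing GFP-tagged PTB and incubated 16 h at 37 C. Cells are then fixed, nuclei stained with Hoechst, and PNC-positive cells counted.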
# HPGD block: qHTS Assay for Inhibitors of HPGD (15-Hydroxyprostaglandin Dehydrogenase). 15-hydroxyprostaglandin dehydrogenase [NAD(+)] (Homo sapiens), P15428. purified HPGD, NADH fluorescence kinetic, PGE2 substrate. Potency, µM, hits mostly inhibitors. 4.3% of 150,000 active
#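 20 nM HPGD preincubated 15 min at room temperature with compound in 50 mM Tris-HCl pH 8, 0.01% Tween 20. Started with 1 mM NAD+ and 30 uM prostaglandin E2; NADH fluorescence (360/450 nm) read 5 times over 30-s intervals, last minus first.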
# 12-hLO inh: qHTS Assay for Inhibitors of 12-hLO (12-human lipoxygenase). Polyunsaturated fatty acid lipoxygenase ALOX12 (Homo sapiens), P18054. 0.12% of 150,000 active. purified 12-hLO, xylenol orange hydroperoxide absorbance. Potency, µM (series often up to 57.1 µM), hits mostly inhibitors. AID 1452, 2008; active means well fitted curve in the direction sought with a large enough effect; inconclusive means small, poorly fitted or top-dose-only effect, or another doubt; inactive means no such curve, though single readings can be large; an effect the other way counts as inactive or inconclusive; further: nearly all actives have a fitted effect of over 55% in size
#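 Lipoxygenase turnover measured by absorbance at 573 and 405 nm after Fe-XO development. Human 12hLO 150 nM, arachidonate 40 uM, pH 7.0 Hepes buffer with detergent; 15 min compound preincubation, 30 min reaction.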
# IMPase Li inh: qHTS Assay for Identifying the Cell-Membrane Permeable IMPase Inhibitors: Potentiation with Lithium. CHO-M1 cells, IP1 TR-FRET (IP-One), carbachol + lithium. Potency, µM (top dose mostly 59.4 µM), most hits filed as inhibitors. 0.35% of 210,000 active. AID 1457, 2008; active means well fitted curve in the direction sought with a large enough effect; inconclusive means small, poorly fitted or top-dose-only effect, or another doubt; inactive means no such curve, though single readings can be large; an effect the other way counts as inactive or inconclusive;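 further: IP1 builds up when IMPase is blocked and the TR-FRET signal falls; nearly all actives have a fitted effect of over 50% in size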
#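 CHO-M1, 2000 cells/well, 16–30 h culture; cpd + low Li+, 30 min 37C; lysis with d2-IP1/Eu-anti-IP1 Ab, 10 min RT; TR-FRET 665/620 ratio and 620 channel; AC50 via Hill.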
# ALDH1A1 inh: qHTS Assay for Inhibitors of Aldehyde Dehydrogenase 1 (ALDH1A1) | Aldehyde dehydrogenase 1A1 (Homo sapiens), P00352 | Purified ALDH1A1, NADH fluorescence, propionaldehyde substrate | Potency, µM (top dose mostly 75.3 µM), usual class: inhibitors | 7.3% of 220,000 active | AID 1030, 2008
# Target sequence (P00352 whole entry, looked up): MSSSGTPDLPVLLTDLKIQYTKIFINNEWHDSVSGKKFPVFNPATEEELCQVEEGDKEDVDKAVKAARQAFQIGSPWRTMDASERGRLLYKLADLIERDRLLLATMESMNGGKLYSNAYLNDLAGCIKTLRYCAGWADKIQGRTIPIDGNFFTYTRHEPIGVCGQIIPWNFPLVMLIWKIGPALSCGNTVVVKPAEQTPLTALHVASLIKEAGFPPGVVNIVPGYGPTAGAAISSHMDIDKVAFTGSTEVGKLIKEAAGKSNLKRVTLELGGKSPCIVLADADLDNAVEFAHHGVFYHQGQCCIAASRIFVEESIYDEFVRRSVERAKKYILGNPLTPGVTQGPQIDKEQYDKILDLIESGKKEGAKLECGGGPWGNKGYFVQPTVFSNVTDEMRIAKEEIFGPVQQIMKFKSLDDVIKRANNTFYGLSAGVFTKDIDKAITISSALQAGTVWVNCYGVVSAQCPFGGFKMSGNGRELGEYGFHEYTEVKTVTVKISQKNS
# Numbers stand for hits; - = inactive; ? = inconclusive; . = no result given; [ ] = dose if it differs, or a comment. Compounds with a hit are over-represented: about 11% of the library has one in this group of screens. Unless noted, the call rests on the fitted dose curve; in most records, active means well fitted inhibition curve with a large enough effect (not every such curve was filed as active); inconclusive means small, poorly fitted or top-dose-only effect, or another doubt; inactive means no such curve, though single readings can be large or run the other way.
SMILES,IMPase cell inh,PNC inhibitor,HPGD block,12-hLO inh,IMPase Li inh,ALDH1A1 inh
Cc1ccc(S(=O)(=O)NC(=S)NC2CCCCC2)cc1,.,.,.,.,-,35µM
COc1ccc(/C=N/NC(=O)CN2CCSCC2)cc1C,.,-,-,-,-,10µM
COC(=O)C1=C(C(=O)OC)[C@@H]2N(C)c3ccc(OC)cc3[C@@]23C[C@@H](C(=O)OC)N(S(=O)(=O)c2ccc(Br)cc2)C3=N1,.,.,-,-[11.4 µM],-,-[13.5 µM]
O=C1N=C(N2CCOCC2)S/C1=C1\C(=O)N(Cc2ccccc2)c2ccc(Br)cc21,-,-,-,-,-,?
Cc1cnc(C(=O)OCC(=O)N2c3ccccc3CC2C)cn1 (configuration not stated),.,.,.,.,-,-
Nc1nc(NC(=O)c2ccco2)nn1-c1ccccc1,-,-90,-,-,-,-
COC(=O)N1[C@H]2CC[C@@]3(C)C=C(C)O[C@]1(C)C3c1ccccc12,.,.,-,.,-,-
O=S(=O)(Nc1nc2ccc(S(=O)(=O)N3CCCCC3)cc2s1)c1ccccc1,-,-,8.9µM,-,-,0.35µM
N#CC(=C(\N)Sc1ccccc1N)/C(C#N)=C(/N)Sc1ccccc1N,.,.,8.9µM,.,-,.
CCC(=O)[C@]12O[C@@]3(C4C(=O)OCCC41)N(CC)C(C)=C(C(=O)OC)C(c1ccccc1)N3C2=O (some centres not stated),.,.,.,.,.,-[13.5 µM]
COc1cc(S(=O)(=O)N2CCCCC2)ccc1NC(=O)c1ccccc1Cl,-,-100.0,-,-,-,2µM
O=C(CN1C(=O)CCC1=O)c1ccc(-c2ccccc2)cc1,.,-82,-,-,-,-
O=C(C1=C[C@H](c2csc3ccccc23)C[C@H](OCc2ccc(CO)cc2)O1)N1CCN(Cc2ccc3c(c2)OCO3)CC1,.,.,.,.,-,-
N#Cc1c(-c2ccco2)nc(SCC(=O)Nc2ccc(S(N)(=O)=O)cc2)[nH]c1=O,-,-,-,-,-,-
O=C(NC(=S)Nc1cc(Cl)ccc1N1CCOCC1)c1ccc(-c2cccc(Cl)c2)o1,-,?,-,-,-,-
Cc1ccc(NC(=O)CSCC(=O)Nc2ncc3c(n2)CC(c2ccco2)CC3=O)cc1 (configuration not stated),-,-85.1,-,-,-,3.98µM
Nc1c(C(=O)NCc2ccco2)sc2nc(N3CCOCC3)c3c(c12)CCCC3,-,-,?,-,10µM,?
COc1cc(/C=N/NC(=O)c2cc(-c3ccccc3)n[nH]2)cc(OC)c1OC,.,.,?,-,.,?
Clc1cccc(CSc2ccc(-c3ccco3)nn2)c1,.,.,.,.,-,25µM
Cc1nn(-c2ccccc2)c(N2CCCC2)c1/C=N/NC(=S)Nc1ccccc1F,.,-86,?,-,-,?
CCOc1cc(C2NC(=S)NC(C)=C2C(=O)Nc2ccc(OC)cc2)ccc1O (configuration not stated),.,?,-,-,-,?
CCn1c(C(C#N)/C(=N\S(=O)(=O)c2cccs2)c2ccccc2)nc2ccccc21 (configuration not stated),-,-,-,-,-,10µM
CC1CN(C(=O)c2ccc(COc3ccc(C(C)C)cc3)o2)CC(C)O1 (configuration not stated),.,.,.,.,-,28µM
CCOC(=O)c1cc(NC(=O)c2ccc(F)cc2)c(=O)n2c1oc1ccc(Cl)cc12,-,.,.,.,.,.
COCCCNC(=O)c1cccc(OC)c1OC,-,?,7.1µM,-,-,-
SMILES,IMPase cell inh,PNC inhibitor,HPGD block,12-hLO inh,IMPase Li inh,ALDH1A1 inh
COC(=O)c1ccc(CC(=O)c2nc3ccccc3s2)cc1,.,-,-,-,-,-
CCO[C@@H]1OC(C(=O)NCc2ccccc2)=C[C@H](c2ccc(C(F)(F)F)cc2)[C@H]1CCCO,.,.,.,.,-,-
C=C1CC[C@H](O)C/C1=C/C=C1\CCC[C@]2(C)C([C@H](C)CCCC(C)(C)O)CC[C@@H]12 (some centres not stated),.,.,.,.,-,-
c1ccc(-c2cnn3c(-c4ccccc4)c(-c4ccccc4)nc3n2)cc1,?,-,20µM,-,-,-
CC(NC(=O)c1sc2ccccc2c1Cl)C1CCCO1 (configuration not stated),.,-,-,-,-,-
COc1ccc(N2C(=O)CCC(C(=O)Nc3cccc(C)n3)C2c2ccc(OC)c(OC)c2)cc1 (configuration not stated),-,-,-,-,-,22.4µM
O=C(O)CCSCC(=O)c1ccc2c(c1)OCCO2,-,-,-,-,-,15µM
Cc1c(Cl)cnc(NC(=O)COC(=O)c2ccc3ncsc3c2)c1Cl,.,-,-,-,-,-
CCOc1ccc(NC(=O)CCSc2nc(-c3ccc4c(c3)OCO4)cc(C(F)(F)F)n2)cc1,-,.,.,.,.,.
COC(=O)C1CCN(C(=O)COC(=O)c2ccc(OC)c(S(=O)(=O)N3CCCc4ccccc43)c2)CC1,.,.,.,.,-,4.5µM
